TROY signal inh: blocks TROY-dependent signaling in reporter cells; inhibition, % at 10 µM; actives 0.98% (n = 360,000); Q293 LMP1-TROYcd NF-kB luciferase reporter, 4 h;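 active = compounds whose plate-normalised and pattern-corrected inhibition of the luciferase reporter signal at the single screening dose is 50% or more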
Peg3 promoter: Peg3 promoter activity inhibition | HeLa PEG-Prom luciferase reporter, luminescence, overnight | inhibition, % at 20 µM | actives 1.7% (n = 360,000) | AID 588405;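 active = inhibition of at least 50% at 20 µM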
TWEAK Fn14 block: inhibitors of TWEAK-Fn14 interaction signaling. TWEAK-stimulated Fn14 reporter cells, luciferase luminescence, 8 h. inhibition, % at 10 µM. actives 2% (n = 360,000); in the data active = inhibition above about 50%
CF NFkB inh: inhibitors of cystic fibrosis induced NF-kB | KKLEB NF-kB-GFP reporter, PAF-induced, GFP fluorescence overnight | inhibition, % at 5 µM | actives 0.86% (n = 360,000) | AID 588850;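 active = at least 50% inhibition at 5 µM, scaled per plate between neutral and stimulator controls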;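 note: PAF is a Pseudomonas aeruginosa culture filtrate used as stimulus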
HIF-2a block: blocks HIF-2a reporter activity; 786-0 RCC cells HIF-2a reporter, luciferase luminescence, overnight; inhibition, % at 18.8 µM; actives 0.72% (n = 360,000);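 active = inhibition of the luminescence signal of 40% or more relative to plate controls, in a single-dose primary screen at 18.75 µM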
KKLEB tox: CF airway cell cytotoxicity counter-screen; AID 602141; KKLEB CF airway cells viability, ATPlite luminescence, overnight; stronger effect = lower value; cells stimulated with P. aeruginosa culture filtrate; activity change (cytotoxicity), % at 5 µM; actives 0.36% (n = 360,000);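 active = corrected activity change at or below -50% at 5 µM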
Mdm2 MdmX conf: confirmation of inhibitors of human Mdm2/MdmX interaction, set 2. shares compounds with HIF-2a block. SaOS-2 split-luciferase Mdm2/MdmX complementation, luminescence. inhibition, % at 8 µM. actives 99% (n = 740). AID 504601;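 active = mean inhibition of the luminescence signal across two replicates at or above 26 percent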
Target sequence (O15151 whole entry, looked up): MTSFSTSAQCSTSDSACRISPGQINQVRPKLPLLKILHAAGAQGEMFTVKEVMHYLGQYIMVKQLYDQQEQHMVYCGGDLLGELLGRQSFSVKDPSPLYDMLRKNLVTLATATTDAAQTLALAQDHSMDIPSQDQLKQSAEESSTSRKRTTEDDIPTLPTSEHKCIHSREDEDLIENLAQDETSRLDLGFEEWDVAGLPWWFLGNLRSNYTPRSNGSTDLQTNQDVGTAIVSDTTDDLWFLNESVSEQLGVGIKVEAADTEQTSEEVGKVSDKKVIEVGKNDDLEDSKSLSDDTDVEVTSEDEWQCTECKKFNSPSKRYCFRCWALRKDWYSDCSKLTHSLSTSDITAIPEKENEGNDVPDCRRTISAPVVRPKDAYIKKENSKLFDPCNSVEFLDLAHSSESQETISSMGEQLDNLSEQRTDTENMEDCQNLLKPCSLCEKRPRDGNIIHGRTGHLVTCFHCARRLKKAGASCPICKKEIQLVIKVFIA
Target sequence (Q00987 whole entry, looked up): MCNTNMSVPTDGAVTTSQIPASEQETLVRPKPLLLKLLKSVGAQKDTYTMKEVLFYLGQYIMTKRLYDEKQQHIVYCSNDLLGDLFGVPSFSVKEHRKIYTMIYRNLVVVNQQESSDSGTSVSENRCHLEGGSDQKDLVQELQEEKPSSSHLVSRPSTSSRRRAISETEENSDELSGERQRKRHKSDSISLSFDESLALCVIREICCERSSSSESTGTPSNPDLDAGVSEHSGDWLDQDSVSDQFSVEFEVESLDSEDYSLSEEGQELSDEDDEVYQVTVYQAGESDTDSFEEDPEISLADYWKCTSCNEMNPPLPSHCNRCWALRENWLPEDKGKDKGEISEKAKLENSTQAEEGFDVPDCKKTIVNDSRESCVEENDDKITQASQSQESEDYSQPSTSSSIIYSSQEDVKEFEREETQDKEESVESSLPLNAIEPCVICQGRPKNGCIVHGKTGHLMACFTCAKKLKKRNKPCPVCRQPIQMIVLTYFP
HIF-2a inh conf: HIF-2a inhibition, single concentration confirmation | shares compounds with HIF-2a block | 786-0 RCC cells, HIF-2a luciferase reporter luminescence, overnight | inhibition, % at 18.8 µM | actives 56% (n = 1,800);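 active = mean inhibition across four replicates of at least 40 percent at the single tested concentration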
HIF-1a counter: inhibits HIF-1a reporter, a counter-screen for HIF-2a inhibitors. inhibition, % at 18.8 µM. shares compounds with HIF-2a block. actives 72% (n = 1,800). AID 651589. MiaPaCa-2 HIF-1a luciferase reporter, desferoxamine, overnight;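 active = mean inhibition of the reporter signal across four replicates at the single tested dose of 50% or more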
Numbers stand for hits; i = inactive; nt = no result shown; ! = not active in a repeat. Shown are actives, neighbours in structure and some others; about 4% of the full set was active somewhere.

SMILES | TROY signal inh | Peg3 promoter | TWEAK Fn14 block | CF NFkB inh | HIF-2a block | KKLEB tox | HIF-2a inh conf | HIF-1a counter | others
CC1(C(=O)Nc2cccc(OC(F)(F)F)c2)Cc2c(-c3cccc(C(F)(F)F)c3)ccnc2O1 (stereo not drawn) | i | i | i | i | i | i | nt | nt
CC(C)c1nnc(NC(=O)c2nc(S(=O)(=O)Cc3ccc(F)cc3)ncc2Cl)s1 | i | 106 | 99 | 89 | 64 | -101 | 66 | 107 | Mdm2 MdmX conf=103
COc1cc(OC)cc(-c2cc3nc(C)c(CCC(=O)Nc4nc(C)cs4)c(C)n3n2)c1 | i | i | i | i | 43 | i | 55 | i
COc1ccc(Nc2ccc([N+](=O)[O-])cn2)cc1 | i | i | i | i | i | i | nt | nt
Cc1ccccc1N(C(=O)c1snc(C(N)=O)c1N)C(C(=O)NC1CCCCC1)c1ccc(O)cc1 (stereo not drawn) | i | i | i | i | 42 | i | i | 86
CC1=C(Nc2ccc(C(=O)O)cc2)C(=O)c2ccccc2C1=O | i | i | i | i | i | i | nt | nt
O=C(/C=C/c1ccc[nH]1)c1ccccc1 | i | i | i | i | i | i | nt | nt
S=c1[nH]nc(-c2ccccc2)n1/N=C/c1ccc(-c2ccccc2Cl)o1 | i | i | i | i | i | i | nt | nt | Mdm2 MdmX conf=100
O=C(CSc1nnc(-c2ccc(Br)cc2)o1)Nc1cccc(C(=O)O)c1 | i | i | i | i | 63.0 | i | 63.4 | i
N#CCc1ccc(NC(=O)/C=C/c2ccc([N+](=O)[O-])o2)cc1 | i | 106 | 61 | i | 65 | i | 48 | 105
C/C(=N\Nc1cccc2cccnc12)c1ccccc1O | i | i | i | i | i | i | nt | nt
CC(C)(C)C(=O)Nc1c2c(nn1-c1cccc(Cl)c1)CS(=O)(=O)C2 | i | i | i | i | i | i | nt | nt
N#CC1=C(N)N2C(=C(C#N)C1c1ccc(Br)cc1)Nc1ccccc12 (stereo not drawn) | nt | nt | nt | nt | nt | nt | nt | nt | Mdm2 MdmX conf=101
O=C(Nc1ccccc1-c1nc2ccccc2[nH]1)c1ccc(N2C(=O)CCC2=O)cc1 | i | i | i | i | 45 | i | i | i
O=C(CCS(=O)(=O)c1cccs1)N1CCCC1 | i | i | i | i | i | i | nt | nt
COC(=O)C1=C(C)N(Cc2ccccc2)C(=NCc2ccco2)N[C@H]1c1cccc(F)c1 | i | i | i | i | i | i | nt | nt
O=[N+]([O-])c1cc(S(=O)(=O)C(F)(F)F)ccc1Sc1nc2ccccc2[nH]1 | i | 104 | i | 50 | 93 | i | 69 | 106
CN1CCN(C(=S)Nc2cccc(C(F)(F)F)c2)CC1 | i | i | i | i | i | i | nt | nt
CCN1CCN(c2ccc(NC(=O)c3ccc([N+](=O)[O-])o3)cc2Cl)CC1 | i | 102 | i | 89 | 64 | i | 49 | 58
S=C1SCN(Cc2cccnc2)CN1Cc1cccnc1 | i | 67 | i | i | i | i | nt | nt | Mdm2 MdmX conf=98
C=CCn1c(SCC(=O)Nc2sccc2C(N)=O)nc2ccccc2c1=O | i | i | i | i | i | i | nt | nt
Cc1ccc2c(c1)COc1c3ccc(C(=O)NCC4CC4)cc3nn1-2 | i | i | i | i | i | i | nt | nt
Brc1cccc(OCCSc2ncccn2)c1 | i | i | i | i | i | i | nt | nt
O=C(NCc1ccccc1C(F)(F)F)c1cccc2c1C(=O)c1ccc(N3CCOCC3)cc1S2(=O)=O | i | i | i | i | i | i | nt | nt
O=C(c1cc(C2CC2)nc2ccc(Br)cc12)N1N=C(C(F)F)CC1(O)C(F)F (stereo not drawn) | 54.4 | 59.8 | i | i | 57.2 | i | i | 65.3
SMILES | TROY signal inh | Peg3 promoter | TWEAK Fn14 block | CF NFkB inh | HIF-2a block | KKLEB tox | HIF-2a inh conf | HIF-1a counter | others
Cc1ccc(-c2c(NC(=O)c3ccco3)oc3ccccc3c2=O)cc1 | i | i | i | i | i | i | nt | nt
CCOc1ccc(S(=O)(=O)Nc2ccc(O)c(Sc3ncn[nH]3)c2)cc1 | i | i | i | i | i | i | nt | nt
CCOc1ccccc1OCCn1ncc2ccc(OC)c(OC)c2c1=O | i | i | i | i | i | i | nt | nt
O=C(NCCCCCCNC(=O)c1ccncc1)c1ccncc1 | i | i | i | i | i | i | nt | nt
O=C(Nc1ccc(Cl)cc1)c1nc[nH]c1C(=O)N1CCN(c2ccccc2)CC1 | i | i | i | i | i | i | nt | nt
COc1ccc(/C=C2\N=C(SC)N(c3ccccc3OC)C2=O)cc1 | i | i | i | i | i | i | nt | nt | Mdm2 MdmX conf=100
CCOC(=O)c1nnc(-c2cccs2)nc1Oc1ccc(Cl)cc1 | i | i | i | i | 42 | i | i | i
O=C(COC(=O)COc1cccc(C(F)(F)F)c1)NC1CCCC1 | i | i | i | i | i | i | nt | nt
O=C(Nc1ccc(S(=O)(=O)N2CCOCC2)cc1)c1ccc([N+](=O)[O-])o1 | i | 101 | i | 78 | 67 | i | i | 78
CCOc1ccc(-n2cnc3scc(-c4ccc(OC)c(OC)c4)c3c2=O)cc1 | i | i | i | i | 41 | i | i | i
COc1cc2c(cc1NC(=O)Nc1ccc(C)cc1)oc1ccccc12 | i | i | i | i | i | i | nt | nt
Cc1ccc(NC(=O)c2ccc([N+](=O)[O-])o2)cc1S(=O)(=O)N1CCOCC1 | i | 102.0 | i | 56.3 | 55.1 | i | i | 80.1
NC(N)=N/N=C/c1ccc(OCc2ccccc2Cl)cc1 | i | 102.8 | i | i | 93.0 | i | i | 106.5
O=C(NNC(=O)c1cccs1)Nc1cccc(Cl)c1 | i | i | i | i | i | i | nt | nt
CCOc1ccc(NC(=O)C(CC(=O)O)Cc2ccc(C)cc2)cc1 (stereo not drawn) | i | i | i | i | i | i | nt | nt
COc1cccc(F)c1C(C[N+](=O)[O-])c1c(N)n(C)c(=O)n(C)c1=O (stereo not drawn) | i | 104 | 58 | i | 88 | i | 79 | 106
O=S(=O)(/C=C/c1ccccc1)NC1CCCCCCC1 | i | i | i | i | i | i | nt | nt
N#Cc1ccsc1NC(=O)COC(=O)CCCSc1nc2ccccc2s1 | i | i | i | i | 64 | i | 69 | 53
NC(=O)c1ccc(N=Cc2ccc([N+](=O)[O-])s2)cc1 | i | i | i | i | i | i | nt | nt

Screens (PubChem)
